Hit rate of the full screen: of about 65,000 compounds, about 2,100 (3.2%) showed an effect of 50% or more. The median lay at about -52%. Only a selection was taken, and strong results are over-represented in it overall.
Each molecule was assayed on Plasmodium falciparum (assay: Screen against P. falciparum Asexual Blood Stage (ABS), at 5uM). Settings: tested at 5 uM.
Type: functional, Dd2

SMILES	INHIBITION [%]
CC(C)N1CCOCC2(CN(Cc3ccccn3)CCO2)C1 (stereo unspecified)	-62.4
CN1CCCC1CCn1ccnc1-c1nc2ccccc2[nH]1 (stereo unspecified)	72.2
Cc1ccc(CNCCC(O)(c2nccn2C)C(F)(F)F)o1 (stereo unspecified)	73.2
COCCn1cc(C(=O)Nc2nc3c(s2)CCC3)c2ccccc21	-78.7
Cc1nn(C)c(Oc2ccc(Cl)cc2)c1CN1CCC(CN)C1 (stereo unspecified)	92.8
CCCN(Cc1cccnc1)C1CC(C)(C)NC(C)(C)C1	77.6
O=C(C1CCCCC1)N1CCO[C@@H]2CNC[C@@H]21	-65.1
CCOc1c(Cl)cc(Cl)cc1CNCCCn1ccnc1	75.9
C[C@@H]1CN(Cc2cccnc2)C[C@]1(C)O	-61.6
O=C1C[C@@H]2[C@H](CCN2Cc2ccccn2)N1Cc1ccncc1	19.2
CCc1[nH]c2c(CNc3nc(C)cc(NC)n3)cc(C)cc2c1C	89
Cc1nc(NCC2CC2)nc2c1COCC21CCN(C)C1 (stereo unspecified)	-73.6
CC1(c2ccccc2)CCCN(Cc2cncn2C2CCCC2)C1 (stereo unspecified)	91
Cc1noc(C)c1CN1CCCC2(CCN(C(=O)NC3CC3)C2)C1 (stereo unspecified)	-183
c1cc([C@H]2C[C@@H]3CCN(Cc4nccs4)C[C@H]3O2)ncn1	-99.9
FC1(F)CCNCC12CCN(c1ncccn1)C2 (stereo unspecified)	19.8
CO[C@H]1CN(CC2CCOCC2)[C@@H]2CCCO[C@H]12	-48.2
C[C@@H]1CN(C2CCOC2)C[C@]12CCN(Cc1cccnc1)C2=O (stereo partly specified)	-45.9
Cc1nccc([C@H]2C[C@@H]3CCN(Cc4ccco4)C[C@H]3O2)n1	-9.96
COc1ccccc1CCN(C)Cc1nc(N)nc(N(C)C)n1	69.9
CC(C)c1ccc(CN2CCC3(CCCN(c4nncs4)C3)C2)cc1 (stereo unspecified)	73.6
Cc1nc(C(=O)N[C@H]2COC[C@@H]2N2CCCCC2)cs1	-260

SMILES	INHIBITION [%]
CCc1ccc2nc(NCCCN(CCO)CCO)cc(C)c2c1	83.4
CCN(C)c1nccc(N2CCN[C@H]3CS(=O)(=O)C[C@H]32)n1	-58.4
O=C(CSc1ccccn1)N1CCN(CCO)[C@@H]2CS(=O)(=O)C[C@@H]21	-35.4
Cc1n[nH]c2c1C(c1ccncc1)SCC(=O)N2 (stereo unspecified)	-28
O=C(Cc1cccs1)N1C[C@@H]2OCCN(CC3CCCO3)[C@@H]2C1 (stereo partly specified)	-87.1
O=S(=O)(c1cccc(Cl)c1)N1C[C@@H]2CCN[C@@H]2C1	88.1
COCCOc1ccccc1CNCC1COC2(CCCC2)O1 (stereo unspecified)	74.3
Cc1noc(C)c1CN1C[C@@H]2OCCN(Cc3cnn(C)c3)[C@@H]2C1	-2.02
CC(=O)N1CCC2(CCN(CC(C)C)C2)C1 (stereo unspecified)	-17.7
O=C(Cc1cnc(-c2c(Cl)cccc2Cl)s1)N1CCC2(CC1)OCCO2	-87.1
O=C(c1ccco1)N1CCO[C@@H]2CNCC[C@@H]2C1	-138
c1cc(COC[C@]23COC[C@H]2CN(CC2CCC2)C3)ccn1	-81.5
Fc1ccc(CN2CCCC(c3cc4ncccc4[nH]3)C2)cc1 (stereo unspecified)	82.3
Cn1cc(CN2C[C@H]3CCC[C@@]3(COc3ccccn3)C2)cn1	66.1
CCc1noc(C(C)N2CCN(C)CC2)n1 (stereo unspecified)	-21
Cc1cnn(CC(C)NCc2ccncc2)c1 (stereo unspecified)	0.596
CCOc1ccc2ccccc2c1CNCC1CCS(=O)(=O)C1 (stereo unspecified)	74.9
CCOC[C@@H]1CC[C@H]2[C@H](CCN2Cc2c(C)noc2C)O1	-96.4
COc1ccc(C(NCc2cccc(O)c2)C2CC2)cc1 (stereo unspecified)	83.6
CN1CCN(c2ccnc3c(F)cc(Br)cc23)CC1	0.83
O=C1NC[C@H]2CN(Cc3ccnc4ccccc34)CCN12	-11.8
Clc1ccccc1C1(c2ccnc(-c3ccncc3)n2)CCNCC1	83.6

SMILES	INHIBITION [%]
Cc1ccccc1-n1cc(C2=CCN(CCN3CCOCC3)CC2)cn1	-4.21
Cc1ccc(CN2CCC3(CCN(Cc4ccncc4)CC3)CC2)cc1	78.3
Fc1ccc(F)c(CN2CCC(c3cc4ncccc4cn3)CC2)c1	76
CN(C[C@@H]1CCC[C@@H]2CN(Cc3cccnc3)C[C@@H]21)C1CC1	56.5
O=C1Nc2ccccc2CC12CCN(CCO)C2 (stereo unspecified)	-93.6
CNC(=O)[C@@H]1C[C@H]2CN(Cc3c(C)noc3C)C[C@H]2N1C(C)C	-39.8
CCc1ccc(C2c3nc[nH]c3CCN2Cc2nccn2CC)nc1 (stereo unspecified)	90.1
CCN1CCC12CCN(C(=O)c1cc(C)on1)C2 (stereo unspecified)	-10.1
Cn1cc(CN2CCCC(CCc3ccc(F)cc3)C2)cn1 (stereo unspecified)	74.7
O=C(NCc1cc2n(n1)CCCNC2)C1(c2ccccc2)CCCCC1	73.7
CN(C)C[C@@H]1C[C@@H]2CN(c3ncc(F)cn3)CC[C@@H]2N1C	12.3
CCN1CCOCC2(C1)CN(C(=O)c1c(C)noc1C)CCO2 (stereo unspecified)	-31
COc1ccc(C(C)NCc2ccsc2)cc1Cn1cccn1 (stereo unspecified)	73.1
CC(C)N1CCN(C(=O)Cc2csc(-c3ccco3)n2)CC1	-22.2
O=C([C@@H]1Cc2[nH]cnc2CN1Cc1cc2ccccc2o1)N1CCCC1	95
O=C1N(Cc2cccc(Cl)c2)CCC12CCCNC2 (stereo unspecified)	80.7
c1cncc(CO[C@H]2CC[C@H]3[C@@H]2OCCN3C2CCOCC2)c1	-57.8
N#Cc1cccc(S(=O)(=O)Nc2c(F)cccc2N2CCCC2)c1	74.1
Cc1noc(C)c1CN1C[C@H](OCC(=O)N(C)C)[C@H]2OCCC[C@H]21	-72.7
Fc1ccc(-c2nccnc2C2CCCNC2)cc1 (stereo unspecified)	76.6
Cn1ccnc1CN1CCN2C[C@H](Oc3cncnc3)C[C@H]2C1	-70.4
COCCNC(=O)C1(c2ccc(C)c(OC)c2)CCCC1	6.63
